Only some compounds are listed: those with a hit (about 10% of all), similar ones and a draw of the others.
RORg inh: blocks mouse ROR gamma transcriptional activity | P51450 | AID 2551 | hit rate 5.4% among 310,000 | Potency, µM (titrated, usually from 53.6 µM), for inactives: at the highest dose activity change, negative = inhibition, hits mostly inhibitors | Drosophila S2 Gal4-RORgamma UAS-luciferase reporter, 20 h; note: % is set by controls: 0 for no effect and ±100 for the full control effect; nearly all actives have a fitted effect of over 60% in size
Target sequence (P51450 whole entry, looked up, the tested form may be a part): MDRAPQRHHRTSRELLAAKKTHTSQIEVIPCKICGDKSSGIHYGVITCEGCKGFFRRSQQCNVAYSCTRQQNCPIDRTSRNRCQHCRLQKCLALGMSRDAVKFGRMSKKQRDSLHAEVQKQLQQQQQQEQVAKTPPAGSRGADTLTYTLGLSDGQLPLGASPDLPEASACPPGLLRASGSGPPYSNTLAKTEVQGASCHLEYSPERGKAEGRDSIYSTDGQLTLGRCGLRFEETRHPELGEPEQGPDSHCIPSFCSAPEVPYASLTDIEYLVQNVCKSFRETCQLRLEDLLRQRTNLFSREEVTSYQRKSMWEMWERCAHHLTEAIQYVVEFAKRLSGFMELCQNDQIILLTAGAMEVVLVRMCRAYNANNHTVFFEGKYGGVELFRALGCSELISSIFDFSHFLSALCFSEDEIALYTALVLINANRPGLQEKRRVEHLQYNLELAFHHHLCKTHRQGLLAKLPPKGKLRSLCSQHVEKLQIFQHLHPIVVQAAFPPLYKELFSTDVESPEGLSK
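Drosophila S2 cells stably expressing Gal4-DBD/mouse RORγ fusion under metallothionein promoter plus UAS-luciferase; compound 1 h, then 700 uM CuSO4 induction for 20 h at ambient temperature; inhibition read as reduced luminescence.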
MCF10A rerep: induces DNA re-replication in MCF 10a normal breast cells; MCF 10A DNA re-replication, Hoechst nuclear intensity, 48 h; Potency, µM (highest dose often 46.1 µM), for inactives: top-dose activity, positive = re-replication, hits mostly activators; hit rate 2.9% among 350,000; AID 624296; note: % of control where 0% means no effect; nearly all actives have a fitted effect of over 50% in size
SW480 rerep: inducers of DNA re-replication in SW480 colon cancer cells; Potency, µM (highest dose often 46.1 µM), without a hit: top-dose re-replication activation, usual class: activators; SW480 DNA re-replication, Hoechst DNA content imaging, 48 h; hit rate 1.8% among 340,000; note: % of control where 0% means no effect; nearly all actives have a fitted effect of over 55% in size
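Treated cells incubate 48 hr (37 C, 5% CO2), are stained 40 min with Hoechst, and nuclear fluorescence is enumerated; a rise in nuclei with high DNA signal marks re-replication.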
ELG1 DNA repair: blocks ELG1-dependent DNA repair in HEK293T cells; HEK293T ELG1-luciferase reporter, luminescence, 16 h; DNA damage induced by 5-fluorouridine; Potency, µM (highest dose often 46.1 µM), without a hit: top-dose activity change, negative = inhibition, actives largely listed as inhibitors; hit rate 2.3% among 330,000; AID 504467; note: % is set by controls: 0 for no effect and ±100 for the full control effect; nearly all actives have a fitted effect of over 55% in size
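Luminescence from the luciferase reporter, measured 30 min after ONE-Glo reagent at room temperature, was the read-out. Beforehand, 2,000 cells per well were exposed for 16 hr at 37 °C to 5-fluorouridine together with compound or vehicle.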
Gal4-VP16 FLuc: Gal4-VP16 reporter inhibition counter-screen; Drosophila S2 Gal4-VP16 UAS-luciferase, luminescence, 20 h; Potency, µM (titrated, usually from 53.6 µM), without a hit: at the highest dose activity, negative = inhibition, usual class: inhibitors; hit rate 3.5% among 310,000; AID 2546;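 note: Gal4-VP16 expression switched on by copper sulfate through the metallothionein promoter; % is set by controls: 0 for no effect and ±100 for the full control effect; nearly all actives have a fitted effect of over 50% in size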
Starred values were filed as active, the others as inactive; u = inconclusive; x = not tested or not shown; [ ] = another dose, or the depositor's remark. Calls come from the whole dose curve; as a rule, active = well fitted curve in the direction sought with a large enough effect; inconclusive = small, poorly fitted or top-dose-only effect, or another doubt; inactive = no such curve, though single readings can be large; an effect the other way counts as inactive or inconclusive. Potency is the fitted concentration of half-maximal effect.

SMILES	RORg inh	MCF10A rerep	SW480 rerep	ELG1 DNA repair	Gal4-VP16 FLuc
CCSc1nnc(NC(=O)C(C)(C(F)(F)F)C(F)(F)F)s1	u	13%	-8%	u	u
CC(C)c1c(C(=O)N/N=C/c2ccc(OCc3ccccc3)cc2)nnn1-c1nonc1N	-8%	11%	u	19%	-3%
O=C(c1nnsc1S(=O)(=O)c1ccc(Cl)cc1)N1CCOCC1	2.8µM*	3.5µM*	u	-21%	10µM*
O=C(O)c1cc(-c2ccco2)nc2ccccc12	-22%	-20%	2%	15%	-10%
OCCC1CN(CC2CCCCC2)CCN1CC1CCCCC1 (stereo not given)	-25%	2%	-1%	0%	8%
CCN(CC)c1ccc(NC(=O)Nc2cccc(C(C)=O)c2)cc1	7.9µM*	9%	u	x	u
O=C(CSCc1ccccc1)N/N=C/c1cc2c(cc1Br)OCO2	u	14%	x	u	11µM*
O=C(O)c1c(-c2ccccc2)oc2ccc(O)cc12	-8%	0%	-7%	-6%	0%
CCOc1ccc(/C=N/NC(=S)NC2CC3CCC2C3)cc1 (stereo not given)	5µM*	2%	-5%	u	u
CC1CN(S(=O)(=O)c2ccc(C(=O)Nc3ccc(S(=O)(=O)N4CCOCC4)cc3)cc2)CC(C)O1 (stereo not given)	41%	11%	-1%	8.2µM*	u
Cc1cc(C)nc(/N=C(\N)Nc2ccccc2-c2ccccc2)n1	u	15%	3%	u	13µM*
Cc1cc2nc(-c3ccc(SCC(=O)Nc4ccc(S(=O)(=O)NC5CC5)cc4)nc3)[nH]c2cc1C	u	21µM*	u	u	u
CN(CC(=O)Nc1ccccc1Sc1ccccc1)Cc1nc2ccccc2c(=O)[nH]1	0.45µM*	u	u	u	3.5µM*
Cc1cc(C)n(CC2CC(=O)N(c3ccc(C)c(Cl)c3)C2=O)n1 (stereo not given)	23%	-1%	-5%	0%	-5%
COc1ccc(OC)c(/C=N/NC(=O)C(=O)NCc2cccnc2)c1	2%	-1%	6%	u	-2%
Cc1ccc(C2CC2C(=O)NNC(=S)Nc2cccc(C)c2)cc1 (stereo not given)	-16%	u	u	1%	-2%
Cc1ccc(C(=O)NC(=S)N(C)C2CCCCC2)cc1	2.2µM*	10%	1%	u	3.2µM*
Cc1nnc(C)c2c(C)n(-c3ccc(Cl)c(N)c3)c(C)c12	2%	u	8%	u	-8%
COc1ccc(-n2c(SCC(=O)N3CCOCC3)nc(O)cc2=O)cc1	11µM*	7%	2%	-21%	0%
O=C(O)c1ccc(NC(=S)NCc2ccccc2)cc1	-35%	-8%	-5%	-1%	7%
N#C/C(=C\c1ccccc1)C(=O)NNS(=O)(=O)c1ccc(Br)cc1	x	13%	-5%	14%	x
Cc1nc2sc(C(c3ccccc3)N3CCOCC3)c(O)n2n1 (stereo not given)	-16%	4.6µM*	16µM*	0%	-6%
O=c1[nH][nH]c(=O)c2c1[nH]c(=S)n2Cc1ccccc1	x	0%	-5%	x	x
Cc1ccc2nc(-c3ccccc3)cc(C(=O)NNC(=O)c3csc(N4CCOCC4)n3)c2c1	x	17%	-3%	6.5µM*	x
COc1ccc(C(CNC(=O)C(C)Oc2ccc(Br)cc2)N2CCCCC2)cc1 (stereo not given)	x	19%	-27%	2%	x
SMILES	RORg inh	MCF10A rerep	SW480 rerep	ELG1 DNA repair	Gal4-VP16 FLuc
CCc1cc2c(SCC(=O)N(C)C3CCS(=O)(=O)C3)ncnc2s1 (stereo not given)	-1%	11%	2%	u	-2%
Cn1nnc(NC(=S)NC(=O)c2cccc3c(Cl)cccc23)n1	0.89µM*	8%	2%	9%	2.8µM*
CC(=O)Nn1c(COc2ccccc2C)nc2ccccc2c1=O	14%	2%	-6%	16%	0%
O=C(Cc1nc2ccccc2[nH]c1=O)c1ccccc1	u	21µM*	29%	u	u
O=C(COc1ccccc1Cl)NNC(=O)c1ccc(-n2cncn2)c([N+](=O)[O-])c1	x	-9%	u	u	x
Cc1ccc2c(c1)C(=O)C(=O)N2Cc1ccc(Br)cc1	x	u	18µM*	u	x
COc1ccc2cc(/C(C)=N/NC(=S)Nc3cc(S(=O)(=O)N4CCOCC4)ccc3N3CCOCC3)ccc2c1	6.3µM*	x	x	4.6µM*	8%[10 µM]
CCc1ccc(/C=N/NC(=O)c2cc(-c3cccc([N+](=O)[O-])c3)n[nH]2)cc1	-9%	5.2µM*	23µM*	u	1%
CCc1ccccc1Nc1nc(N)nc(COC(=O)CCC(=O)c2ccc(F)cc2)n1	x	u	13%	u	x
COCC1CCCN(C(=O)c2cc(COc3ccc4ncccc4c3)on2)C1 (stereo not given)	5%	5%	-3%	1%	6%
O=C(Nc1ccc(N2CCN(c3ccccc3)CC2)c(F)c1)C1CC1	24%	-1%	-5%	-9%	-5%
Cc1cc(NC(=O)c2cc(-c3ccncc3)nc3c(C)cccc23)no1	-42%	u	6.5µM*	9.2µM*	0%
CCCCNC(=O)c1cc2ccccc2s1	13%	-6%	-9%	u	-2%
COC(CNC(=O)c1cn(C)c2ccc(S(=O)(=O)N(C)C3CCCCC3)cc2c1=O)OC	5%	u	-30%	5.2µM*	-7%
CNC(=S)NN=C(C)CCCC(C)=NNC(=S)NC	x	1%	0.41µM*	x	x
CCOC(=O)c1ccc(NC(=O)c2ccc3c(c2)C(=O)N(Cc2cccnc2)C3=O)cc1	-52%	-38%	-5%	5%	11µM*
Cc1cccc(NC(=O)c2ccc(C(=O)Nc3cccc(C)c3)nc2)c1	-12%	7.3µM*	u	2%	u
Cc1cc(Br)ccc1NC(=O)CN(C)C(=O)c1cc([N+](=O)[O-])ccc1N1CCOCC1	x	1%	6%	-12%	x
Cc1ccc2c(c1)C(=O)C(=O)N2CCCOc1ccccc1C	-4%	u	30%	12%	2%
Cc1occc1-c1nnc(SCC(=O)N2CCN(c3ccccc3)CC2)n1C	30%	1%	-4%	u	-1%
Cc1ccc(N2C(S)=C(C#N)C(=O)NC2c2ccco2)cc1 (stereo not given)	16µM*	14%	4%	25%	-10%
CN(c1ccccc1)S(=O)(=O)c1ccc(C(=O)Nc2nnc(-c3ccc(F)cc3)o2)cc1	1µM*	u	-6%	u	1.6µM*
CC1(C)C[C@@H]1C(=O)N/C(=C\CCCCSC[C@H](N)C(=O)O)C(=O)O	-20%	u	-4%	9%	-3%
Cc1[nH]c(C)c(S(=O)(=O)Nc2ccccc2)c1C(=O)N1CCCC1	0%	0%	-18%	13%	-9%
O=C(NC(=S)Nc1ccc(S(=O)(=O)Nc2ncccn2)cc1)c1ccc(Br)cc1	-7%	2%	18µM*	-3%	1%

Bioassay records as filed in PubChem BioAssay.
